# Data published in the supplement of paper PMC11417369.
# ± gives the standard deviation of the averaged measurements. In all, about 25,000 sequences were measured (“ln(normalized median fluorescence intensity)”: median about 10, highest 2% from about 12 on). The entries come from a sample that favours the highest values as a whole.
# Test system: PfAP2-G AP2 domain (GST-tagged)
# Assay: gcPBM binding intensity (ln(normalized median fluorescence intensity)); higher = stronger DNA binding
# Summary of the method: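 Using an Agilent 4 × 180k array, primer-extended double-stranded 36-bp intergenic genomic probes and negative controls were exposed for 1 h to GST-fused P. falciparum DNA-binding domains expressed in E. coli. Binding was carried out in 1× PBS with 1% milk, 0.2 mg/ml BSA, 0.5% salmon testes DNA and 0.03% Triton X-100, and protein was detected with Alexa488 anti-GST antibody and a 488 nm scan. Binding intensity is the highest Masliner-normalised natural-log median intensity across replicate spots of either probe orientation.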
row,Sequence,gcPBM binding intensity (ln)
1,TTTTTTTTAAGAGATAGTACATAAATATTATAATAT [XGTACX_site4685],11.1 ± 0.86
2,TGTTCTAATATTTGTTGTACATTTACATTTCTCTCT [XGTACX_site2585],11.1 ± 0.56
3,TATAATTATATTTGGAGTACAAATTTTTTTTTTTTT [XGTACX_site7494],11.5 ± 0.9
4,TTTTATTTATATTATACACACAAGGAAAAAAAAAAA [CACACA_site7690],10.2 ± 0.26
5,ATGTGTATATATTATTGTACATATATATATATATAT [XGTACX_site4627],11.2 ± 0.82
6,CCTTATACGATATTATGTACGCATATGTGCATTTTT [XGTACX_site1570],11.5 ± 1
7,AAAAAAAAAAGGTGTACATGCAAAATAAATTCTTAA [TGCATGCA_site556],11.6 ± 1.1
8,TCATTCTTGTGTTTATGTACACATATTTATATTGTA [XGTACX_site710],11.4 ± 0.88
9,TTTTCTTACATGAGTGTACACACTTTTTTTCAGAAA [CACACA_site70],11.6 ± 0.91
10,AATCATTTATGGAAAGCATGCTAAATTAGAGTATAC [TGCATGCA_site172],10.03 ± 0.064
11,GCTTAATACAGAATAACACACAAAATAAATAAATAA [CACACA_site4041],10 ± 0.12
12,GTAATTATATACATACGTACATACACATATGTATAT [XGTACX_site4149],11.3 ± 0.65
13,ATTAAAAAAAAAAAAAAAAAACAAAAAAAAAAAAAA [CACACA_negctrl_site1187],9.62
14,TATTTGTGCCAAAAATGAAAAAGTTTGTATAAAACC [CACACA_negctrl_site1406],10.1 ± 0.17
15,TTTCAAACAAAAAGACGTACACTGAAGTTATCCGTC [XGTACX_site8824],11.8 ± 1
16,AACAGATAAAAGGGTACACACATATATACAAGTACA [CACACA_site7959],11.7 ± 0.83
17,TATATCATCATGTATGTACACACATACATATATTAT [CACACA_site8387],11.2 ± 0.72
18,TAAATTTTTTTTTTTTGTACACAAAAATATAATATT [XGTACX_site8151],11.4 ± 0.98
19,ATATAATATTTATATGTACACACCTTAATCCTTAAA [CACACA_site3555],11.3 ± 0.81
20,AAAAATGTATGTATGGTGCAGTATTCATATCATTTT [GTGCAC_site9458],10.03 ± 0.021
21,AAAAATGAGTGACACACACACATATAAATATAAATA [CACACA_site7115],10.1 ± 0.25
22,ATTGATAAATTAACTAGTACACATATAAATATATTA [XGTACX_site2325],11.3 ± 0.93

row,Sequence,gcPBM binding intensity (ln)
1,AATTTCAATTTCTGTTGTACACTTTTTAATAGTAAA [XGTACX_site4085],11.4 ± 0.88
2,TTTATGTAATATACATGTACAGAATATAAAATATAT [XGTACX_site6906],11 ± 0.54
3,CATATTTTCTTGTGTACACATTTATTTTATACTATA [CACACA_site6032],11.7 ± 0.97
4,CCCCATTTATCTTAAGCATGCCATGGTTTTAGATAT [TGCATGCA_site24],10.6 ± 0.42
5,TATATATATATTATATGTACGTATGTATGTATATAT [XGTACX_site6451],11.3 ± 0.8
6,AATAATATATGGTGTACACAAAAGTATAAATAATTT [CACACA_site5338],11.9 ± 1
7,AAAAGAATTTGAAGTCGTACAATATCTATTATATGA [XGTACX_site8275],11.2 ± 0.78
8,TAAGGTTCATTAAAGTGTACACATAAATACCGTAAC [XGTACX_site8212],11.6 ± 0.95
9,TTTTAAAGAAAAAAATGTACAAAATTTTTATTTTAA [XGTACX_site1496],10.6 ± 0.35
10,TTATTTATTTAGTAGTGTACTTTTTATATTTATAAT [XGTACX_site5978],11.6 ± 0.99
11,TGTTTGATGGTACACGTACACACCTTGCAAATATTT [CACACA_site888],11.8 ± 1.2
12,AATATATATTCATGTGTACACACAAAAAAAAATAAA [CACACA_site8690],11.6 ± 0.84
13,CTTTAAAACCGGTACTGTACACATAGTATTATTATC [XGTACX_site2602],11.6 ± 0.8
14,AATAAATTAATAAGGTGTACATAAATAATTTATATA [XGTACX_site8278],11.5 ± 0.94
15,GTAAATAATAAACACCGTACATGGTATAATTCAATG [XGTACX_site3655],10.7 ± 0.33
16,TATACAATATTTATAACACACATATTTATATAAACT [CACACA_site6932],9.885 ± 0.078
17,TTAAAAATGTTGGAAAGTACATATTTTTTAAAAGTA [XGTACX_site802],11.1 ± 0.61
18,TATTTAATTTTTAAATGTACATATAAAATAATATAT [XGTACX_site2422],11.2 ± 0.89
19,TATATATGTATCAAGTGTACAGTTTTAAAAAAAAAA [XGTACX_site6011],11.4 ± 0.87
20,TTTTTTCTTTTTATGTGTACTTATTTTATTTAATAA [XGTACX_site1080],11.7 ± 1.1
21,ACGTTTTTGAGTAGTACACACACAATAAGGATGGAT [CACACA_site9044],11.5 ± 0.97
22,ATATAATTTAATTTCTGTACATAAGAGAAAAAACAA [XGTACX_site4865],11.1 ± 0.64
